This note sets out measurements from PubChem BioAssay (NCATS).

Assay [1] deals with Lysosomal acid glucosylceramidase (Homo sapiens) (UniProt P04062). Nature of the assay: Glucocerebrosidase-p2 (AID 348; in the data active = potency below about 10 µM; note: potency is the fitted concentration of half-maximal effect). The following applies: purified GBA, blue fluorogenic substrate, 40 min. In short, it runs like this:
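Normal human glucocerebrosidase (0.2 nM) with blue fluorogenic substrate (80 uM final) in citrate/phosphate pH 5.9 with 10mM sodium taurocholate, 0.01% tween-20; 40 min RT, NaOH/glycine stop; fluorescence Ex 365/Em 440; AC50 from a titration from 0.6 nM upwards.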

Assay [2] in a line: AP1 Signaling Pathway (AID 357).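 Note: ME-180 reporter cells stimulated with EGF at its EC50 level; % is set by controls: 0 for no effect and ±100 for the full control effect.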 The following applies: ME-180 AP-1-bla reporter, EGF-induced, beta-lactamase ratio, 5 h; at 7.69 µM (top of the series) unless noted. Summed up: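 A ratiometric CCF4 readout (405 nm excitation; 460 and 530 nm emission) quantified AP-1-driven beta-lactamase in ME-180 cells after 5 h with compound and EC50 EGF; AC50 values were derived for activators and inhibitors.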

Assay [3] deals with Cytochrome P450 1A2 (Homo sapiens) (UniProt P05177). Nature of the assay: p450-cyp1a2 (AID 410; calls by dose curve; note: potency is the fitted concentration of half-maximal effect;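 for activity change, negative = inhibition: -100% = full effect of reference inhibitor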). The following applies: recombinant CYP1A2, luciferin-ME demethylation, luminescence; series mostly up to 11.4 µM. Summed up:
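O-Demethylation of luciferin 6' methyl ether by human CYP1A2 is monitored as luciferase luminescence. Substrate sits at Km (100uM); enzyme is 20nM. Values are scaled to 57 uM furafylline as maximal inhibition.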

Assay [4] is described as follows: NFAT Signaling Pathway (AID 444).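 Note: carbachol stimulus at about its EC50 of 1 µM final; % is set by controls: 0 for no effect and ±100 for the full control effect.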 The following applies: Jurkat NFAT-bla M1, carbachol, beta-lactamase ratio, 5 h; at 7.69 µM (top of the series) unless noted. In short, it runs like this: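 Read-out: CCF4 FRET ratio (460 nm/530 nm) after 1 h RT dye loading, used for %activity and AC50 from titration series. Cells: Jurkat NFAT-β-lactamase/M1 line, treated with compound plus 1 uM carbachol for 5 h, 37 °C.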

The nature of assay [5]: Stat Signaling Pathway (AID 446).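 Note: ME-180 cervical cancer cells given 40 pM IL-6 alongside compound; SIE-controlled beta-lactamase reporter measured as 460/530 nm FRET emission ratio; % is set by controls: 0 for no effect and ±100 for the full control effect.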 The following applies: ME-180 (cervical carcinoma) SIE beta-lactamase reporter, IL-6 stimulated, 5 h; at 7.69 µM (top of the series) unless noted. Summed up:
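Normalization used AC90 stimulation (300 pM IL-6) and AC90 inhibition (125 nM pan-JAK inhibitor at 40 pM IL-6). The underlying signal is SIE-driven beta-lactamase in ME-180 cells after 5 h IL-6 exposure with compound.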

Assay [6] deals with Glucocorticoid receptor (Homo sapiens) (UniProt P04150). Nature of the assay: GR-GFP Redistribution (AID 450;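 active = compounds whose dose series gives a full or clear partial fitted curve of increased nuclear translocation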; note: potency is the fitted concentration of half-maximal effect). The following applies: U2OS GR-GFP nuclear translocation, laser cytometry, 2 h.
Assay [7] shares this target. Nature of the assay: GR-EFC Redistribution (AID 451; calls by dose curve; note: potency is the fitted concentration of half-maximal effect). The following applies: CHO-K1 GR-EFC translocation, beta-gal luminescence, 2 h. Summed up: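 Translocation of GR-ED fusion to nuclear EA restores b-gal, read by luminescence after 1 h room-temperature detection. Engineered CHO-K1 biosensor cells, 1,000/well, exposed 2 h at 37 C to titrations up to 46 uM final.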
For assay [8], the target named is Mitogen-activated protein kinase 10 (Mus musculus) (UniProt Q61831). Nature of the assay: JNK3 AlphaScreen Assay (AID 530).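 Note: kinase came from lysate of stimulated human HepG2 cells; signal reports phosphorylation of biotinylated GST-cJun 1-79 at Ser73 with 10 µM ATP; % is set by controls: 0 for no effect and ±100 for the full control effect.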 The following applies: JNK3 lysate, c-Jun phosphorylation; series mostly up to 11.4 µM. Summed up: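 qHTS titrations with 15 min compound pre-incubation before adding ATP (10 uM final). Read-out: AlphaScreen of Ser73-phosphorylated biotin-GST-cJun using HepG2 lysate JNK3 activated by IL-1β and TNFα.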
Background: Alpha assays give light when donor and acceptor beads are brought close together.

Assay [9] deals with 3',5'-cyclic-AMP phosphodiesterase 4B (Homo sapiens) (UniProt Q07343). Nature of the assay: qHTS Assay for Inhibitors of PDE-IV (AID 607; active = well fitted activation curve with a large enough effect in the main read-out, with a control signal flat, not every such curve was filed as active; note: % of control where 0% means no effect). The following applies: HEK293 ACTOne CNG channel cells, membrane potential fluorescence; series mostly up to 22.9 µM. Summed up:
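HEK293 ACTOne cells with CNG channel (1000/well), endogenous PDE4; membrane potential dye, compounds up to 22.9 uM final. Fluorescence Ex 535/Em 590; RO 20-1724 (100 uM final) as reference.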
Background: Quantitative high-throughput screening tests each substance at several concentrations.

Values without a mark were called inactive. Records with an inconclusive call do not appear. Activity calls are given as the source filed them. Unless noted, calls come from the whole dose curve; as a rule, active = well fitted curve in either direction with a large enough effect (not every such curve was filed as active); inconclusive = small, poorly fitted or top-dose-only effect, or another doubt; inactive = flat fitted curve, though single readings scatter.

Cytochrome P450 1A2 (Homo sapiens), sequence (P05177 whole entry, looked up): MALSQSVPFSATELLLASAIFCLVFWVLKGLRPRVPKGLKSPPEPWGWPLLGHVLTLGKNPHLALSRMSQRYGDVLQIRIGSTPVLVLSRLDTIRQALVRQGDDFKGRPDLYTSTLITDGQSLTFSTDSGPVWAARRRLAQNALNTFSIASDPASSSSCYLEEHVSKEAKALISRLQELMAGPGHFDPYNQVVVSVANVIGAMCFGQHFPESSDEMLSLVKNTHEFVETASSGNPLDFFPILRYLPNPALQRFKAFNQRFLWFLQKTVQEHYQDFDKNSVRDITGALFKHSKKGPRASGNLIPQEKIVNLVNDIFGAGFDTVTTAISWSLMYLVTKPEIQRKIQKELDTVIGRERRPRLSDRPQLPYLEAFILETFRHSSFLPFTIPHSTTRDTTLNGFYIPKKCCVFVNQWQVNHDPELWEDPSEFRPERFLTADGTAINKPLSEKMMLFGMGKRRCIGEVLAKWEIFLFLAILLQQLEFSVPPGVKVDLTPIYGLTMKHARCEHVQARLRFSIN
Glucocorticoid receptor (Homo sapiens), sequence (P04150 whole entry, looked up, the tested form may be a part): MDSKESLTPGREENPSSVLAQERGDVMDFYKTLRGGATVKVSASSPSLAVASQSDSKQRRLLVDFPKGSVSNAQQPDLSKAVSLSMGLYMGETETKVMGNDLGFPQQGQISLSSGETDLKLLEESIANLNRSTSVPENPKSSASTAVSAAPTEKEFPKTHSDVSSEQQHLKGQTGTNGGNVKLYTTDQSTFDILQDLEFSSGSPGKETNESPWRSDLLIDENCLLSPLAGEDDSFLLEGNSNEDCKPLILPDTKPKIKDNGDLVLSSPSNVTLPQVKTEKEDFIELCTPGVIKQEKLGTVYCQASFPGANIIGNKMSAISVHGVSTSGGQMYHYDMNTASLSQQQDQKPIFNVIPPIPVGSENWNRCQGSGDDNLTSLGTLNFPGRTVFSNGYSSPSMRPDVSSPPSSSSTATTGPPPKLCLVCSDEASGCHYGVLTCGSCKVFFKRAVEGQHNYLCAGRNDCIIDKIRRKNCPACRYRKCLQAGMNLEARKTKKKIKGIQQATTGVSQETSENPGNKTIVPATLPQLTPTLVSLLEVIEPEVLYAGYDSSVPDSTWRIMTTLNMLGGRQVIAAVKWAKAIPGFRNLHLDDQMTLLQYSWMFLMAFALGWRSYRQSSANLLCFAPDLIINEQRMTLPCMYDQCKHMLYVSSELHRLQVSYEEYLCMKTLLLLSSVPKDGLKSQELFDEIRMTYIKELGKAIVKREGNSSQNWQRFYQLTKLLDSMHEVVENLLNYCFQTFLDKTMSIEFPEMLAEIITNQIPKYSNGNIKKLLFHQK
Lysosomal acid glucosylceramidase (Homo sapiens), sequence (P04062 whole entry, looked up): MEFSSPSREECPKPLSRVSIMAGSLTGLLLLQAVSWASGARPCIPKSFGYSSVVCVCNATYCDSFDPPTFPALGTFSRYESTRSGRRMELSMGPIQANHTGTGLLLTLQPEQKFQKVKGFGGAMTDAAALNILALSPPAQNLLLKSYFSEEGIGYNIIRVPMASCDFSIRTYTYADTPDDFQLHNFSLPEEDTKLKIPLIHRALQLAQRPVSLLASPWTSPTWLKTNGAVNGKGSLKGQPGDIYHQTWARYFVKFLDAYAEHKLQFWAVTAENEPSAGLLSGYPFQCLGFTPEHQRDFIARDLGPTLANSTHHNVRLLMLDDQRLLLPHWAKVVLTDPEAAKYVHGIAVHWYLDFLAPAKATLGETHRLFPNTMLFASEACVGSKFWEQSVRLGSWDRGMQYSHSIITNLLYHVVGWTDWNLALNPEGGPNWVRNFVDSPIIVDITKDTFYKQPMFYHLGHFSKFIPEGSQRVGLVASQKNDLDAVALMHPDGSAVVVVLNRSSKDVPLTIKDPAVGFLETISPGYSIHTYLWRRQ
3',5'-cyclic-AMP phosphodiesterase 4B (Homo sapiens), sequence (Q07343 whole entry, looked up): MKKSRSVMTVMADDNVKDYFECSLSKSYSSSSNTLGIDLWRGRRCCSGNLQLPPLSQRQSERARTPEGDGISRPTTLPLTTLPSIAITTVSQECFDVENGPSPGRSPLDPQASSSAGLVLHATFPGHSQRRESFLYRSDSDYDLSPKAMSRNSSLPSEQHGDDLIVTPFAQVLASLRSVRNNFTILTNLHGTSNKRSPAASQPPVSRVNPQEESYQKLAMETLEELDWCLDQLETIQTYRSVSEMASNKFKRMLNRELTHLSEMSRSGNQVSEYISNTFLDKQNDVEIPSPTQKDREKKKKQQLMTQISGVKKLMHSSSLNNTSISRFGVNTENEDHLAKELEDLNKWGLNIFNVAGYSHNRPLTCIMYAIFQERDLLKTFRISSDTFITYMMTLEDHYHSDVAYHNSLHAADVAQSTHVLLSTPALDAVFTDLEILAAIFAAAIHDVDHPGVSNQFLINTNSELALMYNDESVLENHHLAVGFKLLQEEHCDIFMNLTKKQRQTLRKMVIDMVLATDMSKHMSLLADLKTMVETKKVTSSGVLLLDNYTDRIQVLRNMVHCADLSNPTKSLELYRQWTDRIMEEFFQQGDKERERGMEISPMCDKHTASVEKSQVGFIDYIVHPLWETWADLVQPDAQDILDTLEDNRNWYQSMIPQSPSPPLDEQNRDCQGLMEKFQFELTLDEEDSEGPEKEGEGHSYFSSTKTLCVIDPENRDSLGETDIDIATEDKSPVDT

As for `CC[C@](N)(C(=O)O)C(C)C`, the Potency in [1] was greater than 11.4 µM; in [6], greater than 46 µM; in assay [7], greater than 9.22 µM. In addition, the activity change, negative = inhibition was 6.23% in [2] and -9.09% in [4]. For the same compound, the Potency result in assay [3], in assay [8] and in assay [9] was “inactive” in each case. In addition, in assay [5], the activity, negative = inhibition was -6.84%.
With `O=C1C2C3C=CC(C2C(=O)N1CN1CCOCC1)C1C2C(=O)N(CN4CCOCC4)C(=O)C2C31` (stereo not given), the Potency in assay [1] was greater than 11.4 µM; in [6], greater than 46 µM; in assay [7] it was greater than 9.22 µM. Also, the figures for the activity change, negative = inhibition in assay [2] and in assay [4] were 1.83% and 6.33%, respectively. Besides, the Potency entry in assay [3], in [8] and in assay [9] was “inactive” each time. Further, the activity, negative = inhibition in assay [5] was 11.2%.
Regarding `c1ccc2c(CC3NCCN3)cccc2c1`, the figures for the Potency in assay [1], in assay [6] and in [7] were greater than 11.4 µM, greater than 46 µM and greater than 9.22 µM, respectively. Further, the activity change, negative = inhibition in assay [2] was 7.37%; in assay [4], -8.06%. Further, the Potency result in [3], in assay [8] and in assay [9] was “inactive” throughout. Moreover, in [5], the activity, negative = inhibition was 1.71%.
Consider `Cc1nc2cccc([N+](=O)[O-])c2n1CCCN(C)C`, for which the Potency in assay [1] is greater than 11.4 µM; in assay [6], greater than 46 µM; in [7], greater than 9.22 µM. Further, the activity change, negative = inhibition in assay [2] was 11.7%; in [4] it was 12.7%. Also, the Potency entry in [3], in assay [8] and in assay [9] was “inactive” each time. In addition, in [5], the activity, negative = inhibition is 9.88%.
Take `O=C(Nc1nn[nH]n1)c1nc(-c2ccccc2)cc(=O)[nH]1`: the Potency in [1] is greater than 11.4 µM; in assay [3] it was 3.98 µM (active); in assay [6] it was greater than 46 µM; in [7], greater than 9.22 µM. Also, the activity change, negative = inhibition was 2.85% in assay [2] and 0.574% in assay [4]. Further, the activity, negative = inhibition in assay [5] was -4.08%. The Potency entry in [8] and in [9] was “inactive” in each case.
As for `CN(C)CCOC(=O)c1ccc(N)cc1`, the Potency in assay [1] is greater than 11.4 µM; in assay [6], greater than 46 µM; in assay [7] it was greater than 9.22 µM. In addition, the results for the activity change, negative = inhibition in assay [2] and in assay [4] were 4.6% and -0.262%, respectively. Further, the Potency entry in [3], in assay [8] and in [9] was “inactive” each time. Besides, in assay [5], the activity, negative = inhibition was -3.48%.
With `O=P(O)(O)O[C@@H]1O[C@H](CO)[C@@H](O)[C@H](O)[C@@H]1O`, the Potency in assay [1] is greater than 11.4 µM; in [6], greater than 46 µM; in [7], greater than 9.22 µM. Moreover, the activity change, negative = inhibition in assay [2] is 4.24%; in assay [4], 2.61%. The Potency entry in assay [3], in [8] and in [9] was “inactive” each time. The activity, negative = inhibition in assay [5] is 6.12%.
For `NCC(=O)Nc1ccccc1`, the Potency in assay [1] is greater than 11.4 µM; in assay [3], 2.51 µM (active); in [6], greater than 46 µM; in [7] it was greater than 9.22 µM. Besides, the activity change, negative = inhibition was 4.23% in assay [2] and 1.46% in assay [4]. Also, the activity, negative = inhibition in assay [5] is 4.18%. The Potency result in assay [8] and in assay [9] was “inactive” each time.
As to `O=C(O)COc1c(Cl)cc(Cl)c2cccnc12`, the Potency is greater than 11.4 µM in assay [1], greater than 46 µM in [6] and greater than 9.22 µM in assay [7]. Further, the values for the activity change, negative = inhibition in assay [2], in assay [3] and in [4] were 6.1%, -1.3% [at 2.29 µM] and 1.63%, respectively. Also, the activity, negative = inhibition in assay [5] was -0.716%. Further, the Potency entry in assay [8] and in assay [9] was “inactive” throughout.
For the compound `O=C(O)CCSC1=NCCN1`, the Potency in [1] was greater than 11.4 µM; in assay [6] it was greater than 46 µM; in [7], greater than 9.22 µM. The activity change, negative = inhibition was 1.39% in [2] and 4.68% in [4]. The Potency entry in assay [3], in [8] and in [9] was “inactive” each time. The activity, negative = inhibition in [5] is 6.09%.
Take `Nc1[nH]c(=O)nc2c1ncn2[C@H]1O[C@@H](CO)[C@@H](O)[C@@H]1O`: the Potency was greater than 11.4 µM in [1], greater than 46 µM in assay [6] and greater than 9.22 µM in assay [7]. The activity change, negative = inhibition in assay [2] is -9.66%; in assay [4] it was 15.7%. Moreover, the Potency entry in assay [3], in assay [8] and in assay [9] was “inactive” in each case. For the same compound, the activity, negative = inhibition in assay [5] was 17.5%.
In the case of `O=C(O)[C@@H]1[C@@H]2C[C@H]([C@@H](Br)[C@H]2N2C(=O)CCC2=O)[C@@H]1C(=O)O`, the Potency in [1] is greater than 11.4 µM; in assay [6] it was greater than 46 µM; in assay [7] it was greater than 9.22 µM. The activity change, negative = inhibition was -1.32% in [2], -15.8% [at 2.29 µM] in [3] and 10.6% in assay [4]. For the same compound, in [5], the activity, negative = inhibition is 11.9%. In addition, the Potency entry in [8] and in assay [9] was “inactive” each time.
In the case of `CCn1c2ccccc2c2nnc(NCCCO)nc21`, the Potency in assay [1] is greater than 11.4 µM; in [3], 1.58 µM (active); in assay [6], greater than 46 µM; in assay [7] it was greater than 9.22 µM. Further, the values for the activity change, negative = inhibition in assay [2] and in assay [4] were 7.47% and 10.3%, respectively. Also, in assay [5], the activity, negative = inhibition is 1%. The Potency result in assay [8] and in [9] was “inactive” in each case.
`CC1(C)O[C@H]2[C@@H](c3[nH]nc4c(=O)[nH]c(=O)[nH]c34)OC[C@H]2O1`: the Potency in assay [1] is greater than 11.4 µM; in assay [6], greater than 46 µM; in assay [7], greater than 9.22 µM. For the same compound, the activity change, negative = inhibition in assay [2] is 8.08%; in [4], -14.8%. Moreover, the Potency entry in assay [3], in assay [8] and in assay [9] was “inactive” throughout. Further, the activity, negative = inhibition in assay [5] was 8.45%.
Regarding `Nc1cccc2cc(S(=O)(=O)Nc3ccc(C(=O)O)cc3)ccc12`, the Potency in assay [1] was greater than 11.4 µM; in assay [6], greater than 46 µM; in [7], greater than 9.22 µM. Also, the activity change, negative = inhibition in assay [2] is -0.623%; in assay [4], 12.7%. In addition, the Potency entry in assay [3], in assay [8] and in assay [9] was “inactive” in each case. Moreover, in assay [5], the activity, negative = inhibition was -1.24%.
